Consider 30 compounds from PubChem BioAssay (EPA / NIEHS).

Results filed as inconclusive are left out. The source made the active and inactive calls. Rule for the calls: active = hit-call score of the fitted dose curve at least 0.9, where 1 is the maximum; inconclusive = response in the unintended direction; inactive = score below 0.9.

Chain of human Insulin Receptor (InsR), INSR (gene 3643) (P06213 whole entry, looked up): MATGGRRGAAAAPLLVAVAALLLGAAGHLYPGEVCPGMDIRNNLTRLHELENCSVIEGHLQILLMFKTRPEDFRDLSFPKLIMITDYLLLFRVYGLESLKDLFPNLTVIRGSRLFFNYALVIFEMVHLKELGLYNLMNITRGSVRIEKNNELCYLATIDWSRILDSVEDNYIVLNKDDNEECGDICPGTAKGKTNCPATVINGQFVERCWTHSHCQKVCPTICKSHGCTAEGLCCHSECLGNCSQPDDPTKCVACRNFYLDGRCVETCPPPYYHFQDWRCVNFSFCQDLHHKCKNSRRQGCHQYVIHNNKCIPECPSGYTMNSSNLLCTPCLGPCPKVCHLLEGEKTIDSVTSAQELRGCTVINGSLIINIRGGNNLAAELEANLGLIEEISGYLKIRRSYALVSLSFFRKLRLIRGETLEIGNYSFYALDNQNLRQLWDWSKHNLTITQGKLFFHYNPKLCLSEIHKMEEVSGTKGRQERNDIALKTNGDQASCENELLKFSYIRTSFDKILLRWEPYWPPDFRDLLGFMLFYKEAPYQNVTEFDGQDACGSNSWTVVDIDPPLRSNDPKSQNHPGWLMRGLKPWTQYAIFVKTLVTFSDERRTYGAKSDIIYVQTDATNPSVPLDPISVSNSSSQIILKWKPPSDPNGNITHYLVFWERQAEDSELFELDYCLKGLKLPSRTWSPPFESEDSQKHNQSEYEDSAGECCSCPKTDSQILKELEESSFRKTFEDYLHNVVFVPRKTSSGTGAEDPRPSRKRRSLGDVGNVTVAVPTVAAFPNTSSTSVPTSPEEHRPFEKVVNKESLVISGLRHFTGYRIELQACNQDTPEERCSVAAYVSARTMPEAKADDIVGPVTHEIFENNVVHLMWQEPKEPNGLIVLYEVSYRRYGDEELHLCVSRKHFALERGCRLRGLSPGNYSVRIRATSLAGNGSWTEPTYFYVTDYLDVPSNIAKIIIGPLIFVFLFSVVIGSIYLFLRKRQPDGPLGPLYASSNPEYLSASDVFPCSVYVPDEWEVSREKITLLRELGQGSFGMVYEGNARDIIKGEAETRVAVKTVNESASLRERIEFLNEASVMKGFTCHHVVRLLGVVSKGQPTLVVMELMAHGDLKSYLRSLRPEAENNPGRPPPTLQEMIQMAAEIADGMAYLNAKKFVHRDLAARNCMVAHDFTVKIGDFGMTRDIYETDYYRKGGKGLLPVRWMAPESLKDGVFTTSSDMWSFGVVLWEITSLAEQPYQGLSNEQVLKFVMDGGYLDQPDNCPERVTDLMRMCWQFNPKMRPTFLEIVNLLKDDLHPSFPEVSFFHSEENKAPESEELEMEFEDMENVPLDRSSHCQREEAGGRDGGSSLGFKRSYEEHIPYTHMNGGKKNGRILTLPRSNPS

One assay addresses human Insulin Receptor (InsR), INSR (gene 3643) (UniProt P06213). Description: NVS_ENZ_hInsR: NovaScreen (NVS) Enzymatic Assay for human Insulin Receptor (InsR) (AID 2283168). The method in brief: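 Fluorescent substrate phosphorylation by recombinant kinase, product resolved by electrophoretic mobility shift, read 1 h after dosing. Screened in duplicate at 25 uM; hits (e.g., 30% inhibition) run in concentration-response to 50 uM; DMSO as baseline.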
`CC(=O)OCCOCCOCCOC(C)=O`: the compound was called inactive.
Same read-out and setting: the entry for `CCc1c(C(=O)NN2CCCCC2)nn(-c2ccc(Cl)cc2Cl)c1-c1ccc(Br)cc1` is “inactive”.
Regarding `O=C(O)CCCCC(=O)O`, the call was inactive.
The same measure, in the same setting: with `COc1cc(C=O)ccc1O` the entry was “inactive”.

For a further assay, the target named is human Janus Kinase 2 (Jak2), JAK2 (gene 3717) (UniProt O60674). In words: NVS_ENZ_hJak2: NovaScreen (NVS) Enzymatic Assay for human Janus Kinase 2 (Jak2) (AID 2283169). Put shortly: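 Cell-free recombinant human JAK2 enzyme activity assay, fluorescence/electrophoretic mobility shift read 1 h after dosing. Screened in duplicate at 25 uM, then concentration-response up to 50 uM; activity as signal loss relative to DMSO.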
Chain of human Janus Kinase 2 (Jak2), JAK2 (gene 3717) (O60674 whole entry, looked up): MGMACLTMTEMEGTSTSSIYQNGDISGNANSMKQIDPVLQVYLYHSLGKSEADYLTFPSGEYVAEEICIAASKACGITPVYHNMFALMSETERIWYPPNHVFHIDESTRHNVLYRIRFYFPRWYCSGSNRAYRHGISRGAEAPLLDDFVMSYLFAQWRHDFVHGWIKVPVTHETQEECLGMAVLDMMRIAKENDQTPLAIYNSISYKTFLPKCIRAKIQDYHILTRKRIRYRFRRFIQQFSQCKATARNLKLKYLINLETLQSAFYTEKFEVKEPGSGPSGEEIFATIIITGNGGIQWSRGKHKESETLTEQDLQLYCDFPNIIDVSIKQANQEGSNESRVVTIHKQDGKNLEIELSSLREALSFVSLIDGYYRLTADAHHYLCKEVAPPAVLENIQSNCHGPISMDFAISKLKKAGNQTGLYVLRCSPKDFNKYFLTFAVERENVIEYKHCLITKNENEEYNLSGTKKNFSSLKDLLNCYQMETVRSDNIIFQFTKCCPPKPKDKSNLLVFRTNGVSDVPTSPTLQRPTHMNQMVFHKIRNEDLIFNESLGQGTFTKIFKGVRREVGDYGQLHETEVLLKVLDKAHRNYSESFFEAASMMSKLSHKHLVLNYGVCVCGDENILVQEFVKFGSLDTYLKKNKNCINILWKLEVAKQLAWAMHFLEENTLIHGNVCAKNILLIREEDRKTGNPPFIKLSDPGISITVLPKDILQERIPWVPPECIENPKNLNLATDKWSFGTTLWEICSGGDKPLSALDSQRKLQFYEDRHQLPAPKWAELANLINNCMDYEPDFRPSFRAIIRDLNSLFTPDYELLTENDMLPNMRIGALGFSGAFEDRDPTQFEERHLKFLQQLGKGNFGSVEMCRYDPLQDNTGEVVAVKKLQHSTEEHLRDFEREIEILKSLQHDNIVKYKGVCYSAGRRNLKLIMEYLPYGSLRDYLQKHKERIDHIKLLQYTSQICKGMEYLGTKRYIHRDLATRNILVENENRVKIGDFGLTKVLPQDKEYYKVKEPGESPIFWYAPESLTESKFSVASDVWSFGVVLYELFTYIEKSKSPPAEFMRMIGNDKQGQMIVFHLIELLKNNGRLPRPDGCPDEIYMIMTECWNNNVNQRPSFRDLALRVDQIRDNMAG
For orientation: AC50 means the midpoint of the concentration-response curve, whichever way the signal moves. On to `Nc1nc(N)c2nc(CNc3ccc(C(=O)N[C@@H](CCC(=O)O)C(=O)O)cc3)cnc2n1`, for which the AC50 was 21.9 µM (active).
For the compound `CCOC(=O)C(C)(C)Oc1ccc(Cl)cc1`, the result was inactive.
The same measure, in the same setting: with `Cc1oc(-c2ccccc2)nc1CCOc1cccc2c1ccn2CCC(=O)O` the entry was “inactive”.
On the same count and under the same terms, the entry for `CCCCCCCCCCCCCCCC` is “inactive”; for `FC(F)(F)C(F)(F)C(F)(F)C(F)(F)C(F)(F)C(F)(F)CCI` it is “inactive”.
The same measure, in the same setting: with `CCCCCCCCCCCCCCCCCC(=O)O` the entry was “inactive”.
`CC1=C(/C=C/C(C)=C/C=C/C(C)=C/CO)C(C)(C)CCC1`: the compound was called inactive.
Take `Cc1nc(-c2ccc3c(c2)CCN(CCC2CCC(NC(=O)/C=C/c4ccc(F)cc4)CC2)CC3)no1` (stereo not given): the AC50 is 17.1 µM (active).

In the next assay the target is human MAP Kinase-Activated Protein Kinase 2 (MAPKAPK2), MAPKAPK2 (gene 9261) (UniProt P49137). In words: NVS_ENZ_hMAPKAPK2: NovaScreen (NVS) Enzymatic Assay for human MAP Kinase-Activated Protein Kinase 2 (MAPKAPK2) (AID 2283178). The method in brief: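 Cell-free recombinant human MAPKAPK2 activity measured by fluorescence with electrophoretic mobility shift separation of substrate and product, 1 hr after dosing. Loss of signal versus DMSO; primary screen at 25 uM, concentration-response up to 50 uM.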
Chain of human MAP Kinase-Activated Protein Kinase 2 (MAPKAPK2), MAPKAPK2 (gene 9261) (P49137 whole entry, looked up): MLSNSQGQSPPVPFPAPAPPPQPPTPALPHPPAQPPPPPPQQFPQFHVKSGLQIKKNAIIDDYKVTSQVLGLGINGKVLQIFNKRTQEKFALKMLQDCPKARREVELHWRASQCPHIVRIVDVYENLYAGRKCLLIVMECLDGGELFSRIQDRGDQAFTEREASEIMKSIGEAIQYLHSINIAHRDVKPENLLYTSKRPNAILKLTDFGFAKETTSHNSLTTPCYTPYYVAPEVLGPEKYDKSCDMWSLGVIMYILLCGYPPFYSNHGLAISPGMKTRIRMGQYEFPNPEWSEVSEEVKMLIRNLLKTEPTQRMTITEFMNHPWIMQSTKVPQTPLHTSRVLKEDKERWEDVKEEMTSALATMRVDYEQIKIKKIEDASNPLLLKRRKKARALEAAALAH
On to `COc1cc(-c2nc(NC(=O)c3cc4cc(C)cc(C)c4n3CC(=O)O)sc2CCC2CCCCC2)c(OC)cc1Cl`, for which the AC50 was 6.49 µM (active).
With `CC(C)c1ccc(C(=O)N=C(N)N)cc1S(C)(=O)=O`, the compound was classed as inactive.
Same read-out and setting: with `CCOC(=O)CCC(=O)OCC` the entry was “inactive”.
As to `Nc1ccc2c(c1)C(=O)c1ccccc1C2=O`, the AC50 was 16.5 µM (active).

In a further assay the target is Collagenase 3 (Homo sapiens) (UniProt P45452). In words: NVS_ENZ_hMMP13: NovaScreen (NVS) Enzymatic Assay for human Matrix Metalloproteinase-13 (MMP13) (AID 2283182). The method in brief:
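Recombinant MMP13 cleaving fluorescent substrate, cell-free, measured 1 h after dosing. Primary duplicate screen at 25 uM; actives tested in concentration-response up to 50 uM; loss of signal relative to DMSO.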
`CN[C@H]1CC[C@@H](c2ccc(Cl)c(Cl)c2)c2ccc(S(N)(=O)=O)cc21`: the concentration at half-maximal activity (AC50) was 2.36 µM (active).
On the same count and under the same terms, with `Cc1cccc([N+](=O)[O-])c1C` the figure was 2.06 µM (active).
For the compound `c1cc(-c2ccncc2)ccn1`, the compound was classed as inactive.
`COCCOC[C@H](CC1(C(=O)NC2CCC(C(=O)O)CC2)CCCC1)C(=O)Oc1ccc2c(c1)CCC2` (stereo not given in full): the AC50 was 17.3 µM (active).
The same measure, in the same setting: with `CN1CCN(Cc2cc(-c3ccc4[nH]c(=O)oc4c3)co2)[C@@H](c2ccc(F)cc2)C1` the figure was 7.74 µM (active); with `CC1=C(/C=C/C(C)=C/C=C/C(C)=C/CO)C(C)(C)CCC1`, 18.2 µM (active).
As for `Cc1nc(-c2ccc3c(c2)CCN(CCC2CCC(NC(=O)/C=C/c4ccc(F)cc4)CC2)CC3)no1` (stereo not given), the AC50 was 5.67 µM (active).

For another assay, the target named is human Matrix Metalloproteinase-7 (MMP7), MMP7 (gene 4316) (UniProt P09237). Description: NVS_ENZ_hMMP7: NovaScreen (NVS) Enzymatic Assay for human Matrix Metalloproteinase-7 (MMP7) (AID 2283183). Put shortly: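 Cell-free fluorescence enzymatic assay read 1 h after compound addition, activity loss analyzed against DMSO. Primary duplicate testing at 25 uM; compounds meeting threshold rerun in singleton concentration-response up to 50 uM.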
Chain of human Matrix Metalloproteinase-7 (MMP7), MMP7 (gene 4316) (P09237 whole entry, looked up): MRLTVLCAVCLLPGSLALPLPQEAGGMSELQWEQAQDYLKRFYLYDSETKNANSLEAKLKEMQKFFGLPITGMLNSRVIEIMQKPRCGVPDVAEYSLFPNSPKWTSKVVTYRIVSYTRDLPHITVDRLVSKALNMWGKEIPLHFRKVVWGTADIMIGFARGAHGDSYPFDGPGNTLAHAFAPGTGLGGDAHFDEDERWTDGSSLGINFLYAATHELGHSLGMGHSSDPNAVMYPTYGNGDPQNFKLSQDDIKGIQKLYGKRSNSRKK
For the compound `CN[C@H]1CC[C@@H](c2ccc(Cl)c(Cl)c2)c2ccc(S(N)(=O)=O)cc21`, the result was inactive.
As to `Nc1ccc(S(=O)(=O)c2ccc(N)cc2)cc1`, the compound was called inactive.
Take `CNC(=O)[C@H]1O[C@@H](n2cnc3c(NCc4cc(Cl)ccc4OCc4cc(C)no4)ncnc32)[C@H](O)[C@@H]1N`: the outcome was inactive.
As for `Cc1oc(-c2ccccc2)nc1CCOc1cccc2c1ccn2CCC(=O)O`, the call was inactive.
For `C[Si]1(C)O[Si](C)(C)O[Si](C)(C)O[Si](C)(C)O1`, the outcome was inactive.
Same read-out and setting: the entry for `CC(C)(C)c1cc(O)c(C(C)(C)C)cc1O` is “inactive”; for `CCCCCCC(=O)OCC` it is “inactive”.
Same read-out and setting: the entry for `CCCCCCCCCCCC(=O)OC` is “inactive”; for `CN1CCN(Cc2cc(-c3ccc4[nH]c(=O)oc4c3)co2)[C@@H](c2ccc(F)cc2)C1` it is “inactive”.
Same read-out and setting: with `O=[N+]([O-])C(CO)(CO)CO` the entry was “inactive”; with `OC[C@@H](O)[C@@H](O)[C@H](O)[C@H](O)CO`, “inactive”; with `CC=Cc1ccc(O)c(OC)c1`, “inactive”.
